PubChem BioAssay AID1239 (SRMLSC, 2008)
The whole screen tested about 190,000 compounds, of which about 3,100 (1.6%) were called active. Cut-off read from the data, not from the text of the source: active = fold change above about 3.3; inconclusive = no clear call, values can overlap the other calls; inactive = below that. Only a selection was taken, and actives are over-represented in it overall.

Experiment: NF-kB upregulation, human neuronal cells – cell-based, HTS, primary screen (AID 1239)
Conditions: NF-kB reporter expression, at 12.5 µM, hits give high values

SMILES	fold change
CCc1ccc(-c2nn(-c3ccccc3)cc2CSC(=N)N)cc1	6.66 (active)
Cc1cc(Cl)ccc1OCCCC(=O)NCc1ccccn1	1.09 (inactive)
O=C(Nc1ccc(NC(=O)c2cccs2)cn1)c1ccco1	4.48 (active)
O=C(Nc1cccnc1)c1ccc2c(c1)OCO2	1.47 (inactive)
Cc1csc(NC(=O)CN2CCCCCC2)n1	1.18 (inactive)
CCOc1cc(NC(=S)NCCCN(C)C)c(OCC)cc1NC(=O)C1CC1	0.96 (inactive)
O=C(Nc1cc2ccccc2oc1=O)C1CCCCC1	4.4 (active)
O=C(O)C1C2CC2CN1C(=O)c1ccc(Cl)cc1Cl (configuration not stated)	0.99 (inactive)
COC(=O)Cc1ccc(Oc2ncc(C(F)(F)F)cc2Cl)cc1	1.13 (inactive)
Cc1nc(-c2ccccc2)sc1C(=O)/C=C/N(C)C	1.77 (inactive)
CC(C)(C)OC(=O)N/N=C/c1cn(-c2ccccc2)nc1-c1cccnc1	0.46 (inactive)
COc1cccc(OCCCN2CCCCCC2)c1	1.08 (inactive)
O=C(COC(=O)CNC(=O)c1ccccc1F)NCC(F)(F)F	1.05 (inactive)
COc1ccc(OC)c(/C=C/C(=O)OCC(=O)Nc2ccc3c(c2)OCCO3)c1	1 (inactive)
Fc1ccccc1N=C1Nc2cccc3cccc1c23	0.99 (inactive)
COc1cccc(C(=O)Nc2cc3c(cc2Br)OCCCO3)c1	3.38 (active)
CCOc1ccc2nc(NCCNC(=O)C(C)(C)C)c(C)cc2c1	1.12 (inactive)
N/C(Cc1ccc([N+](=O)[O-])cc1)=N\OC(=O)C1CCCCC1	1.13 (inactive)
O=C(CSc1cccc[n+]1[O-])c1ccc(Cl)cc1	1.21 (inactive)
CN1CCN(NC(=O)c2ccc(S(=O)(=O)N3CCCCCC3)cc2)CC1	0.97 (inactive)
CC[n+]1c(C)n(-c2ccccc2)c2ccc(NC(C)=O)cc21	0.85 (inactive)
O=C(CN1C(=O)/C(=C/c2ccccc2F)Sc2ccccc21)NCc1cccnc1	0.69 (inactive)
OCCNc1nc2ccccc2[nH]1	1.02 (inactive)
O=c1oc2ccccc2cc1-c1csc(Nc2ccc(O)cc2)n1	7.39 (active)
O=C(O)Cc1sc(-c2ccccc2)nc1-c1cccs1	1.28 (inactive)
COC(=O)[C@H](C)[C@H]1C[C@]1(C)[C@H](NC(=O)OCc1ccccc1)c1ccccc1	0.97 (inactive)

SMILES	fold change
CCCOc1ccccc1C1CC(=O)Nc2cc3c(cc21)OCO3 (configuration not stated)	3.71 (active)
O=C(/C=C\c1cn(-c2ccccc2)nc1-c1cccs1)N1CCOCC1	0.42 (inactive)
CC1(C)CN(c2ccc(-c3ccnc4ncnn34)cc2)C1=O	1.23 (inactive)
COc1ccc(C2=NOC(COC(=O)c3ccc4ccccc4n3)C2)cc1 (configuration not stated)	1.25 (inactive)
CN(c1nc2ccccc2n2c(-c3ccco3)nnc12)S(=O)(=O)c1ccccc1	0.98 (inactive)
CCC(=O)Oc1cccc(C(=O)Nc2ccc(-c3nnc(-c4ccco4)o3)cc2)c1	0.99 (inactive)
COC(=O)c1ccc(COC(=O)c2cnccn2)cc1	1.22 (inactive)
COc1ccc(-n2ncc3c(N4CCCc5ccccc54)ncnc32)cc1	1 (inactive)
O=C(/C=C/c1ccccc1)c1ccoc1	0.94 (inactive)
O=C(NCc1cccnc1)c1nc(-c2cccs2)no1	1.23 (inactive)
CCCOc1ccc2c3c(c(=O)oc2c1OCCC)CCC3	5.55 (active)
O=S(=O)(c1cccs1)N1CCc2ccccc2C1	1.07 (inactive)
c1ccc(C2=Nc3cccc4cccc(c34)N2)cc1	1.21 (inactive)
CCN1CCN(C(=O)CN(C)S(=O)(=O)c2ccc3ccccc3c2)CC1	1 (inactive)
CN(C)C(CNC(=O)c1cccc(C#N)c1)c1ccco1 (configuration not stated)	1.15 (inactive)
COCCNC(=O)C(c1ccc(O)cc1)N(C(=O)CCC(=O)Nc1nccs1)c1ccc(C)cc1 (configuration not stated)	0.99 (inactive)
CC1(C)C2CC=C(/C=N/NC(=O)C3CC3)C1C2 (configuration not stated)	1.13 (inactive)
Cc1ccn(-c2cccc(-n3ccc(C)n3)n2)n1	3.56 (active)
Cc1cc(C(C)(C)C)cc(C)c1N	1.01 (inactive)
CCOc1cc(NC(=S)NCc2ccco2)c(OCC)cc1NC(=O)c1ccco1	1.12 (inactive)
CC(=O)Nc1ccn(Cc2c(F)cccc2Cl)n1	1.2 (inactive)
O=C(O)c1ccccc1-c1ccccc1C(=O)NCc1cccnc1	1.16 (inactive)
O=C(OCC(=O)c1cccs1)c1ccc([N+](=O)[O-])o1	0.88 (inactive)
CCn1nc(C)c(CN2CCN(Cc3ccc(OC)c(C)c3C)C(CCO)C2)c1C (configuration not stated)	1.19 (inactive)
c1ccc(Nc2nc(-c3ccncc3)cs2)nc1	7.4 (active)
CC(C)CC(=O)NC(=S)NCc1ccccc1	1.01 (inactive)

SMILES	fold change
CCCC(=O)Nc1ccc(C(=O)NCCCn2ccnc2)cc1	1.01 (inactive)
CCN1CCN(CC(=O)Nc2sc3c(c2C#N)CCC3)CC1	1.03 (inactive)
CCCCSc1nc2ccccc2[nH]1	2.06 (inactive)
Nc1[nH]c(=S)nc2nc(-c3ccccc3)c(-c3ccccc3)nc12	1.13 (inactive)
COc1ccc(/C=N/NC(=O)Nc2ccc3nsnc3c2)c(OC)c1	1.11 (inactive)
Cc1ccc(S(=O)(=O)N(C)C)cc1NC(=O)c1ccccc1Br	1.05 (inactive)
Cc1ccccc1NCC(=O)N/N=C\c1ccc([N+](=O)[O-])s1	0.63 (inactive)
NS(=O)(=O)c1cccc(NC(=O)COC(=O)/C=C/c2ccco2)c1	1.19 (inactive)
O=C(Nc1ccc2nc3n(c(=O)c2c1)CCCCC3)c1ccccc1Cl	1.29 (inactive)
O=C(c1cc(-c2ccccc2O)on1)N1CCCC1	2.02 (inactive)
C/C(=C\C(=O)c1ccc(Br)cc1)N1CCCCC1	1.06 (inactive)
COc1cc(SC)ccc1C(=O)Nc1nc(C)cs1	0.52 (inactive)
Cc1ccc(NC(=S)Nc2ncccc2C)c(C)c1	3.74 (active)
CCN(CC(=O)Nc1ccc(Cl)c(S(=O)(=O)N(C)C)c1)Cc1nc2ccccc2c(=O)[nH]1	0.79 (inactive)
COc1ccc(C(=O)NC2CCN(C(=S)NCCc3ccccc3)CC2)cc1	0.91 (inactive)
O=C(COc1ccc([N+](=O)[O-])cc1)Nc1ccc(N2CCCC2)cc1	1.07 (inactive)
CCN(CC)P(=O)(Nc1ccc(SC(F)F)cc1)c1ccc(N(C)C)cc1NC(=O)c1ccco1 (configuration not stated)	0.57 (inactive)
CCCC(=O)Nc1ccc(C(=O)N/N=C/c2ccc[nH]2)cc1	6.81 (active)
CCOC(=O)/C(=N\Nc1ccccc1Cl)N(C)C1CCS(=O)(=O)C1 (configuration not stated)	0.99 (inactive)
COc1ccc(-n2ncc3c(N4CCc5ccccc54)ncnc32)cc1	0.87 (inactive)
Nc1ccc(C(=O)NCc2ccccc2)cc1	1 (inactive)
Cn1cc([N+](=O)[O-])c(C(=O)Nc2cnn(Cc3ccc(F)cc3)c2)n1	0.64 (inactive)
COc1ccc(/C=C2\CCc3ccccc3C2=O)c(OC)c1OC	1.7 (inactive)
COc1ccccc1-c1cc(C(=O)NCCCn2ccnc2)no1	1.28 (inactive)
COCCNC(=S)N1CCC(NC(=O)C23CC4CC(CC(C4)C2)C3)CC1	0.98 (inactive)
CCOC(=O)CSC1=N/C(=C/c2ccc(-n3cncn3)cc2)C(=O)N1C(C)=O	4.34 (active)

SMILES	fold change
O=C(Nc1ccc(Cl)cc1)C1c2cccc[n+]2CC(=O)N1Cc1ccc2c(c1)OCO2 (configuration not stated)	1.64 (inactive)
O=c1oc2c(CN3CCCCC3)c(O)ccc2c2c1CCCCC2	1.01 (inactive)
CCCCCC(=O)Nc1ccc2oc(-c3ccncc3)nc2c1	0.96 (inactive)
Cn1nc(C(F)(F)F)c2cc(C(=O)N3CCOCC3)sc21	0.92 (inactive)
Cc1ncc(CC(=O)n2cc(C(=O)c3cc(Cl)ccc3O)cn2)s1	0.9 (inactive)
O=C(Nc1cccn(Cc2ccccc2Cl)c1=O)NC1CCCCC1	1.26 (inactive)
COc1ccc(-c2cc(C(=O)NCCCn3ccnc3)no2)cc1	1.83 (inactive)
CCOC(=O)C(C)n1nc(-c2ccccc2)c2ccccc2c1=O (configuration not stated)	0.91 (inactive)
Cc1ccc(Nc2nc(-c3ccc(O)cc3O)cs2)nc1	5.35 (active)
Cc1cccc(-n2c(C)cc(/C=N/NC(N)=S)c2C)c1	1.29 (inactive)
Cc1ccc(S(=O)(=O)N(CC(=O)NN=C2CCN(C)CC2)c2ccc(F)cc2)cc1	0.83 (inactive)
CCC(=O)NC(=Nc1nc2ccccc2s1)NC(=O)CC	6.73 (active)
Cc1ccc(-c2nc3ccccc3[nH]2)cc1NC(=O)c1sc2ccccc2c1Cl	0.76 (inactive)
COCC1CCCN(Cc2nc(-c3ccc4c(c3)OCO4)no2)C1 (configuration not stated)	1.62 (inactive)
N/C(=N\OC(=O)c1ccc2c(c1)OCO2)c1ccc(Br)cc1	3.37 (active)
N=C(N)SCc1cccc2ccccc12	0.88 (inactive)
COc1ccc(/C=N/NC(=O)Cn2cc(C(F)(F)F)ccc2=O)cc1	1.07 (inactive)
O=C(Nc1nc2ccc(S(=O)(=O)N3CCCC3)cc2s1)C1CCCO1 (configuration not stated)	0.92 (inactive)
CCOC1CS(=O)(=O)CC1OCC (configuration not stated)	5.97 (active)
O=C(NCCCn1ccnc1)c1cc(-c2ccccc2)on1	8.21 (active)
Cc1ccccc1C(=O)Nc1ccc(N2CCCCCC2)cc1	3.92 (active)
CCOn1c(=O)c(=O)n(O)c2ccccc21	1.15 (inactive)
COc1ccc(NC(=O)c2ccc(C#CC(C)(C)O)cc2)cc1	1.35 (inactive)
OCCNCc1cccc(OCc2ccccc2Cl)c1	0.98 (inactive)
